Measurements reported in the antibiotic and cytotoxicity screens of Wong et al. (2023).
The campaign covered roughly 39,000 compounds. About 3,300 (8.5%) were called active. The sample as a whole holds a higher share of actives than the screen did.

test system: HepG2; assay: cytotoxicity call (relative viability < 0.9); settings: 10 µM

Question: How did the cytotoxicity call turn out when `O=C(CN1CCOCC1)c1ccc(O)cc1O` was run?
Answer: inactive

Question: `N[C@@H](C(=O)O)c1nn[nH]n1` was tested. Which cytotoxicity call did it give?
Answer: inactive

Question: For `CC(=O)O[C@H]1C[C@@H]2CC[C@@H]3[C@H](CC[C@@]4(C)[C@H]3C[C@H]([N+]3(C)CCCCC3)[C@@H]4OC(C)=O)[C@@]2(C)C[C@@H]1[N+]1(C)CCCCC1`, which cytotoxicity call is on record?
Answer: inactive

Question: Which cytotoxicity call does the source give for `N#C[C@H](O[C@@H]1O[C@H](CO)[C@@H](O)[C@H](O)[C@H]1O)c1ccc(O)cc1` here?
Answer: inactive

Question: How did the cytotoxicity call turn out when `CC(=O)[O][PbH2][O]C(C)=O` was run?
Answer: inactive

Question: For `COc1ccc(OC(=O)N(C)C[C@H]2OCc3ccccc3-c3c(n(C)c4ccccc34)C(=O)N([C@@H](C)CO)C[C@@H]2C)cc1`, which cytotoxicity call is on record?
Answer: inactive

Question: `CO[C@H]1[C@@H](O)C[C@@H](O[C@H]2[C@@H](O)C[C@@H](O[C@H]3[C@@H](O)C[C@@H](O[C@H]4CC[C@@]5(C)[C@@H](CC[C@H]6[C@@H]5C[C@@H](O)[C@@]5(C)[C@H](C7=CC(=O)OC7)CC[C@@]65O)C4)O[C@@H]3C)O[C@@H]2C)O[C@@H]1C` was tested. Which cytotoxicity call did it give?
Answer: active

Question: Which cytotoxicity call does the source give for `CCNC(=O)[C@H]1O[C@H](n2cnc3c(N)ncnc32)[C@@H](O)[C@@H]1O` here?
Answer: inactive

Question: With `C1CCC(NC2CCCC2)CC1` as the molecule, how does the cytotoxicity call read?
Answer: inactive

Question: For `CC(=O)OC1CC(OC2C(O)CC(OC3C(O)CC(OC4CCC5(C)C(CCC6C5CC(O)C5(C)C(C7=CC(=O)OC7)CCC65O)C4)OC3C)OC2C)OC(C)C1OC1OC(CO)C(O)C(O)C1O` (stereo unspecified), which cytotoxicity call is on record?
Answer: active

Question: For `CC(=O)OC(C)(C)/C=C/C(=O)C(C)(O)[C@H]1[C@H](O)C[C@@]2(C)[C@H]3CC=C4[C@@H](C[C@H](O)C(=O)C4(C)C)[C@]3(C)C(=O)C[C@]12C` (stereo partly specified), which cytotoxicity call is on record?
Answer: active

Question: How did the cytotoxicity call turn out when `COC(=O)[C@]1(Cc2ccccc2N=[N+]=[N-])N=C(c2ccc(OCCCO)cc2)O[C@@H]1c1ccccc1CN=[N+]=[N-]` was run?
Answer: inactive

Question: `OC[C@@H](O)Cc1ccc2c(c1)OCO2` was tested. Which cytotoxicity call did it give?
Answer: inactive

Question: How did the cytotoxicity call turn out when `CC(C)N1CCO[C@H]2CN(C(=O)N(C)C)C[C@@H]21` was run?
Answer: inactive

Question: Which cytotoxicity call does the source give for `O=C(O)C[C@@H]1CC[C@H]2NC[C@H](O)COC[C@@H]2O1` here?
Answer: inactive

Question: `Nc1ccc([As](=O)(O)O)cc1` was tested. Which cytotoxicity call did it give?
Answer: inactive

Question: With `O[C@H]1[C@H](O)[C@@H](O)CN2CC[C@H](O)[C@H]12` as the molecule, how does the cytotoxicity call read?
Answer: inactive

Question: For `C#CC1(O)CCC2C3CCC4=CC(=O)CCC4(C)C3CCC21C` (stereo unspecified), which cytotoxicity call is on record?
Answer: active

Question: For `c1ccc(N2CCNCC2)nc1`, which cytotoxicity call is on record?
Answer: inactive

Question: With `CC(=O)O[C@H]1C[C@H](O[C@H]2[C@@H](O)C[C@H](O[C@H]3[C@@H](O)C[C@H](O[C@H]4CC[C@@]5(C)[C@@H](CC[C@H]6[C@@H]5C[C@@H](O)[C@]5(C)[C@@H](C7=CC(=O)OC7)CC[C@]65O)C4)O[C@@H]3C)O[C@@H]2C)O[C@H](C)[C@H]1O[C@@H]1O[C@H](CO)[C@@H](O)[C@H](O)[C@H]1O` as the molecule, how does the cytotoxicity call read?
Answer: active

Question: For `COC(=O)[C@H]1[C@H](CO)[C@H]2Cn3c(cccc3=O)[C@@H]1N2C(=O)C1CC1`, which cytotoxicity call is on record?
Answer: inactive

Question: How did the cytotoxicity call turn out when `CC(C)Oc1ccccc1CCN` was run?
Answer: inactive

Question: `CC(C(O)c1ccccc1)N(C)C` (stereo unspecified) was tested. Which cytotoxicity call did it give?
Answer: inactive

Question: `c1cnc2[nH]cc(CN3CCNCC3)c2c1` was tested. Which cytotoxicity call did it give?
Answer: inactive

Question: How did the cytotoxicity call turn out when `C[C@@]12C(=O)OC(=O)[C@]1(C)[C@H]1CC[C@@H]2O1` was run?
Answer: active

Question: How did the cytotoxicity call turn out when `CO[C@H]1[C@@H](O)[C@@H](C)O[C@H](O[C@H]2CC[C@@]3(C)[C@H]4CC[C@@]5(C)[C@@H](C6=CC(=O)OC6)CC[C@]5(O)[C@@H]4CC[C@]3(O)C2)[C@@H]1O` was run?
Answer: inactive

Question: Which cytotoxicity call does the source give for `NC(=O)c1cn([C@@H]2O[C@H](CO)[C@@H](O)[C@H]2O)c2ncnc(N)c12` here?
Answer: active

Question: Which cytotoxicity call does the source give for `CC(=O)OC1CCC2(C)C(CCC3C2CCC2(C)C(C4=CC(=O)OC4)C(OC(C)=O)CC32O)C1` (stereo unspecified) here?
Answer: active

Question: `CN(C)C(=O)Oc1cccc([N+](C)(C)C)c1.COS(=O)(=O)[O-]` was tested. Which cytotoxicity call did it give?
Answer: inactive

Question: For `C[C@@H](N)Cc1c[nH]c2ccc(O)cc12`, which cytotoxicity call is on record?
Answer: inactive

Question: Which cytotoxicity call does the source give for `[N-]=[N+]=NCc1ccccc1C[C@@]1(C(=O)N2CCCCC2)N=C(c2ccc(OCCCO)cc2)O[C@@H]1c1ccccc1N=[N+]=[N-]` here?
Answer: inactive

Question: How did the cytotoxicity call turn out when `C[C@H]1C[C@@H](O)[C@]2(O)[C@@]13CC(=O)OC[C@@]2(C)[C@](C)(O)C(=O)C3` was run?
Answer: inactive

Question: Which cytotoxicity call does the source give for `CNc1ccc2oc(C[C@H]3O[C@@]4(CC[C@H]3C)O[C@H]([C@H](C)C(=O)c3ccc[nH]3)[C@H](C)C[C@H]4C)nc2c1C(=O)O` here?
Answer: active

Question: `CCC1(O)C(=O)OCc2c1cc1n(c2=O)Cc2cc3ccccc3nc2-1` (stereo unspecified) was tested. Which cytotoxicity call did it give?
Answer: active

Question: Which cytotoxicity call does the source give for `C=C[C@H]1[C@H](O[C@@H]2O[C@H](CO)[C@@H](O)[C@H](O)[C@H]2O)OC=C2C(=O)OCC[C@H]21` here?
Answer: inactive

Question: `O=C1CC[C@@H]2NCC[C@H]2N1` was tested. Which cytotoxicity call did it give?
Answer: inactive

Question: How did the cytotoxicity call turn out when `C[C@@H]1CN([C@H](C)CO)C(=O)CCCn2nncc2CO[C@@H]1CN(C)C(=O)Oc1ccc2ccccc2c1` was run?
Answer: inactive

Question: Which cytotoxicity call does the source give for `O=C1NC(=O)C(=C[C@@H]2CC=CCC2)C(=O)N1` here?
Answer: inactive

Question: Which cytotoxicity call does the source give for `CC1=C[C@H]2O[C@@H]3[C@H](O)[C@@H](O[C@H]4O[C@H](CO)[C@@H](O)[C@H](O)[C@H]4O)[C@](C)([C@@]2(CO)CC1)[C@]31CO1` here?
Answer: active

Question: With `CNC1C(O)C(OC2C(N)CC(N)C(OC3OC(C(C)O)C(O)C(O)C3N)C2O)OCC1(C)O` (stereo unspecified) as the molecule, how does the cytotoxicity call read?
Answer: inactive

Question: `CN1CCCCC1c1ccc(-c2cccnc2)nc1.Cl` (stereo unspecified) was tested. Which cytotoxicity call did it give?
Answer: inactive

Question: Which cytotoxicity call does the source give for `Cc1[nH]c2ccccc2c1CCN` here?
Answer: inactive

Question: For `CC(C)(O)/C=C/C(=O)[C@](C)(O)[C@H]1[C@H](O)C[C@@]2(C)[C@H]3CC=C4[C@@H](CC(=O)C(=O)C4(C)C)[C@]3(C)C(=O)C[C@]12C`, which cytotoxicity call is on record?
Answer: active

Question: For `CCN1C[C@]2(C)CC[C@H](O)[C@@]34[C@@H]5C[C@H]6[C@H](O)[C@@H]5[C@](O)(C[C@@H]6OC)[C@](O)([C@@H](OC)[C@H]23)[C@@H]14`, which cytotoxicity call is on record?
Answer: inactive

Question: Which cytotoxicity call does the source give for `CC1OC(OC2CC(O)C3(CO)C4C(O)CC5(C)C(C6=CC(=O)OC6)CCC5(O)C4CCC3(O)C2)C(O)C(O)C1O.O.O.O.O.O.O.O.O` (stereo unspecified) here?
Answer: active

Question: Which cytotoxicity call does the source give for `CCC(CC)C(=O)N[C@@H]1[C@@H]2CNC[C@@H]21` here?
Answer: inactive

Question: How did the cytotoxicity call turn out when `C[C@@]12NC(=O)CN1CCc1ccccc12` was run?
Answer: inactive

Question: How did the cytotoxicity call turn out when `C=CC1CN2CCC1CC2C(O)c1ccnc2ccccc12` (stereo unspecified) was run?
Answer: inactive

Question: Which cytotoxicity call does the source give for `N[C@@]1(C(=O)O)CC[C@@H](C(=O)O)C1.N[C@]1(C(=O)O)CC[C@H](C(=O)O)C1` here?
Answer: inactive

Question: With `O=C(NCNC(=O)N[C@H]1C(=O)NC(=O)N1CO)N[C@H]1C(=O)NC(=O)N1CO` as the molecule, how does the cytotoxicity call read?
Answer: inactive

Question: For `CO[C@H]1[C@H](O)[C@@H](O[C@H]2[C@@H](C)O[C@@H](O[C@H]3[C@H](C)O[C@H](O[C@H]4CC[C@@]5(C)[C@@H](CC[C@@]6(O)[C@@H]5C[C@@H](O)[C@]5(C)[C@]6(O)CC[C@@]5(O)[C@@H](C)O)C4)C[C@@H]3OC)C[C@H]2OC)O[C@@H](C)[C@H]1O`, which cytotoxicity call is on record?
Answer: inactive
